Assay outcomes from PubChem.
Only some compounds are listed: those with a hit (about 1.8% of all), similar ones and a draw of the others.
bovine MsrA act = bovine methionine sulfoxide reductase A activation; purified bovine MsrA, absorbance read-out; activation, % at 10.6 µM; hit rate 0.3% among 360,000; in the data active means activation above about 7.5%;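 further: 0% = vehicle and 100% = reference activator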
GC-A act = GC-A (human) enzyme activation. AID 1671463. P16066. activation, % at 10 µM. HEK293 GC-A cells, cGMP TR-FRET, EC30 ANP; 0% at EC30 ANP, 100% saturating ANP. hit rate 0.14% among 370,000; in the data active means activation above about 40%
MsrA inhibitor = bovine MsrA inhibition. purified bovine MsrA, absorbance read-out. inhibition, % at 15.5 µM. hit rate 0.75% among 360,000. AID 651718;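 further: 0% = vehicle wells with enzyme and 100% = reference inhibitor wells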
m5-HT2A agonist = agonists of mouse serotonin 5-HT2A receptor (HTR2A); activation, % at 7.6 µM; hit rate 0.66% among 360,000; P35363; CHO-K1 mHTR2A beta-arrestin complementation, luminescence; percent of 30 µM serotonin response; AID 624169;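 active means activation above a run cutoff, the mean activation of all tested compounds plus 3 SD, cut at about 14% in these data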;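 further: 0% = plate median of compound wells and 100% = 30 µM serotonin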
Target sequence (P35363 whole entry, looked up): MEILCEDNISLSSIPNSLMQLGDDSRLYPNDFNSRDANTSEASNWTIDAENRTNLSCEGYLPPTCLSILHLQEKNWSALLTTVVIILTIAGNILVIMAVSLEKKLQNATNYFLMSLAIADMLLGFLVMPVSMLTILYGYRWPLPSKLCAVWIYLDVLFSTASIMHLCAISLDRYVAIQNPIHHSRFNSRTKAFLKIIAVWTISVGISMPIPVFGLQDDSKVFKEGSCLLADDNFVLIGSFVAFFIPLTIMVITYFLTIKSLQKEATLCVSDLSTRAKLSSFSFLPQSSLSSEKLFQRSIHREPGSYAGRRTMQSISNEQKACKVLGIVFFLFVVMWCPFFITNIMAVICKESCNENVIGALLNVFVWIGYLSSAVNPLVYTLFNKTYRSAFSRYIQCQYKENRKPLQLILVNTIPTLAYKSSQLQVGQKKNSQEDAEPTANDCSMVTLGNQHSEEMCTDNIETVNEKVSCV
GC-B act = GC-B (human) receptor activation; P20594; HEK293-GC-B cells, CNP EC30, cGMP TR-FRET; 0% at EC30 CNP, 100% saturating CNP; activation, % at 10 µM; hit rate 0.11% among 370,000;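 active means activation at 10 µM reaching about 35% in either raw or pattern-adjusted values, limit read from the data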
MsrA conf = bovine MsrA inhibition, confirmed; shares compounds with MsrA inhibitor; purified bovine MsrA, absorbance read-out; inhibition, % at 15.5 µM; hit rate 41% among 2,300;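 further: coupled to thioredoxin reductase with NADPH and selenocystamine and DMSO as substrate; 0% = vehicle only and 100% = full effect of reference inhibitor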
Active calls of the source: *; · = no result shown. Unless noted, no stated cut-off is given here; in the data, active means inhibition above about 4.5%; inactive means the rest.

SMILES	bovine MsrA act	GC-A act	MsrA inhibitor	m5-HT2A agonist	GC-B act	MsrA conf
CCCCc1ccc2nc(NC(=O)c3ccc(Br)o3)sc2c1	·	-2	·	·	-12	·
COc1ccccc1/C=N\Nc1cn[nH]c(=O)c1Cl	-4	4	5.8*	3	7	4.7*
CC1CCc2c(sc(NC(=O)c3ccco3)c2C(=O)O)C1 (stereo not given)	-3	0	5.8*	3	-4	4.7*
CN(C)c1ccc(/C=N/NC(=O)Cn2nnc3ccccc32)cc1	-6	-5	5.1*	2	-1	4.7*
COc1ccc(C(=O)N2CCN(c3cnn(-c4ccccc4)c(=O)c3Cl)CC2)cc1	-5	-3	4.7*	5	-7	1
CC(C)C[C@@H]1COc2cccc(N3CCSCC3)c2S(=O)(=O)N1C	·	1	·	·	-1	·
O=C(NCc1ccccc1)C1CC(=O)N(C2CCCCCC2)C1 (stereo not given)	-9	0	1	-1	2	·
CN(C)CC(c1ccc(O)cc1)C1(O)CCCCC1 (stereo not given)	·	5	·	·	-7	·
Cc1ccc(C(=O)n2ccc3ccc(-c4ccc5ccn(Cc6ccc(C#N)cc6)c5c4)cc32)cc1	·	1	·	·	3	·
Oc1ccc(/C=N/N=C/c2ccc(O)cc2)cc1	-12	-6	5.3*	4	-8	5.5*
COc1ccc(C(=O)Nc2ccccc2C(=O)Nc2ccccc2C(=O)O)cc1	-3	6	1	5	-9	·
CCC(=O)N1CCC(C(=O)NC2CCCc3ccccc32)CC1 (stereo not given)	·	4	·	·	3	·
Cn1ccnc1Sc1cc(NCCCO)c([N+](=O)[O-])c2nonc12	-10	5	5.7*	-6	-3	2
C[C@H]1COc2cccc(N3CCSCC3)c2S(=O)(=O)N1C	·	3	·	·	2	·
O=C(NCc1ccco1)c1ccc(=O)oc1	-6	1	7.9*	-4	9	6.2*
COC(=O)CSc1nc(N2CCOCC2)c2c(c1C#N)CCCC2	-2	-17	8.2*	3	-4	6.9*
Cc1cccc(C(=O)Nc2nc3ccc(S(C)(=O)=O)cc3s2)c1	-2	-4	0	1	7	·
CC(COc1ccc(S(C)(=O)=O)cc1)CN1CCC(C(O)(c2ccccc2)c2ccccc2)CC1 (stereo not given)	·	-18	·	·	-20	·
O=C(N/N=C/c1cn(-c2ccccc2)nc1-c1ccc2c(c1)OCCO2)c1ccncc1	0	-5	5.0*	-9	1	1
CCn1c(COc2ccc(C)cc2)nnc1SCC(=O)Nc1ccc(Oc2ccccc2)cc1	·	-3	·	·	2	·
O=C(CCC(=O)NCCO)NCCO	-3	3	0	6	5	·
O=C(N/N=C/c1ccc(-c2ccccc2C(=O)O)o1)c1cccs1	-5	0	6.8*	-1	-1	4.6*
CS(=O)(=O)c1ccc2nc(NC(=O)c3ccc(NS(=O)(=O)c4cccc([N+](=O)[O-])c4)cc3)sc2c1	-2	2	5.3*	-9	-8	5.3*
CN(C(=O)CSc1nncc2ccccc12)c1ccccc1	-8	0	1	7	-7	·
COc1ccc(CC(=O)N/N=C/c2ccc(-c3cccc(C(=O)O)c3)o2)cc1OC	-6	0	5.1*	3	-1	5
SMILES	bovine MsrA act	GC-A act	MsrA inhibitor	m5-HT2A agonist	GC-B act	MsrA conf
CCCCCCCCNS(=O)(=O)CC1NCc2ccccc21 (stereo not given)	·	-1	·	·	-1	·
O=C(N/N=C/c1cccc([N+](=O)[O-])c1)c1cccs1	-4	4	2	-2	-3	·
N#CC(c1ccccc1O)N1N=C(c2ccccc2)CC1c1ccccc1 (stereo not given)	-6	-7	3	1	-7	·
Cc1nc2ccccc2c(=O)n1/N=C/c1cn(-c2ccccc2)nc1-c1cccs1	-5	0	14*	-10	-1	4.9*
CCOc1ccc(S(=O)(=O)NCc2cccnc2)cc1C	-3	9	0	2	1	·
CN(C)c1ccc(/C=N/NC(=O)CNC(=O)c2ccncc2)cc1	-7	-8	5.1*	3	0	5.1*
C(#CC1=CCCCC1)CNCC1CC1	·	5	·	·	-3	·
Cc1ccc(CCNC(=O)C2CCCN(c3ncnc4c3nc3n4CCCCC3)C2)cc1 (stereo not given)	-3	-3	0	-2	-7	·
CC(=O)COc1ccc2c(-c3ccccc3)cc(=O)oc2c1C	-11	-3	19*	5	1	22*
CCCCc1cc(=O)oc2cc(OCC(=O)NCc3ccccn3)c(Cl)cc12	-1	-3	0	4	0	·
Cn1cnnc1SC/C(O)=C(\C#N)c1nc2ccccc2[nH]1	-8	4	4.8*	0	-3	2
COc1ccc(Nc2nc(C)c(C(C)=O)s2)cc1	-5	-1	5.4*	-3	-4	3
CC(C)c1nc(NCc2ccccc2)c(C#N)c2c1CCCC2	-2	-2	1	4	3	·
N=C1/C(=C/c2cccn2-c2ccc([N+](=O)[O-])cc2)C(=O)N=C2SC=CN12	2	0	0	2	1	·
O=C(O)c1ccc(N/N=C2/CCCc3ccccc32)cc1	-11	-2	5.8*	1	-5	7.0*
COc1cccc(-c2cc3c(-n4cccc4)ncnc3o2)c1	1	-1	5.5*	1	-1	2
O=C(CSc1nnc(COc2ccccc2)n1-c1ccccc1)Nc1ccc2c(c1)OCO2	·	-8	·	·	-12	·
CCCC1CCC2(CC1)CCC2OC(=S)Nc1ccc(Br)cc1 (stereo not given)	·	0	·	·	-5	·
Cc1[nH]c(=O)[nH]c(=O)c1N(C)C	-2	2	0	0	-2	·
COc1ccc(/C=C/C(=O)Nc2cc(C)on2)cc1	-4	-3	0	-4	-1	·
CC(C)(C)NC(=O)CN(C(=O)C(=O)Nc1ccc2c(c1)OCCO2)C1CCCC1	-1	3	0	-4	2	·
O=C(NCCc1c[nH]c2ccccc12)OCCSS(=O)(=O)O	-20	0	12*	-2	2	4
COc1cccc2cc(C(=O)Oc3ccc(NC(C)=O)cc3)c(=O)oc12	-3	6	4.7*	-2	-4	1
COc1cc(NC(=O)/C=C/c2ccccc2)c(C(=O)O)cc1OC	-15	3	4.7*	1	0	3
c1ccc(CN2CCN(CCCNc3ccc4nnc(-c5ccccc5)n4n3)CC2)cc1	-1	·	·	-2	·	·
